Test results as given in PubChem BioAssay (Tox21).
Inconclusive results are not listed. Calls of active or inactive are those of the source. Unless noted, calls follow the shape of the dose curve; as a rule, active = well fitted curve in the direction sought with a large enough effect in the repeat runs; inconclusive = weak or mixed curves; inactive = no such curve, though single readings can be large; an effect the other way counts as inactive or inconclusive.

Experiments:
[1] = target: Aryl hydrocarbon receptor (Homo sapiens) (UniProt P35869); assay: qHTS assay to identify small molecule that activate the aryl hydrocarbon receptor (AhR) signaling pathway (AID 743085);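 also: HG2L7.5c1 human HepG2 liver cells with stably integrated DRE-driven firefly reporter; series mostly up to about 70 µM; nearly all actives have a fitted effect of over 15% in size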
In short: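 24 h compound exposure, 37C, HepG2-derived HG2L7.5c1 cells with DRE-responsive luciferase. Readouts: fluorescence viability, then luminescence at room temperature after 30 min.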

[2] = qHTS assay to identify small molecule that activate the aryl hydrocarbon receptor (AhR) signaling pathway - cell viability counter screen (AID 743086);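 also: HepG2 liver cells carrying the AhR DRE luciferase reporter; series mostly up to about 70 µM; nearly all actives have a fitted effect of over 45% in size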
In short: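 HepG2-AhR-luc (HG2L7.5c1) cells, 4000/well, were preincubated 5 h at 37C, exposed to compound in qHTS format for 24 hr at 37C, then given CellTiter-Fluor for 30 min; viability was read as fluorescence in the reporter wells.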

[3] = target: Peroxisome proliferator-activated receptor gamma (Homo sapiens) (UniProt P37231); assay: qHTS assay to identify small molecule agonists of the peroxisome proliferator-activated receptor gamma (PPARg) signaling pathway (AID 743094; active = well fitted activation curve with a large enough effect in the signal ratio in the repeat runs, not every such curve was filed as active; the % refers to the signal ratio)
In short: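 Cell-based bla reporter, HEK293H background, PPARg-driven UAS. Pre-incubation 5 h, 37C, 5% CO2. Compound 17 h, 37C. Substrate 1 h RT; fluorescence.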

[4] = target: Peroxisome proliferator-activated receptor gamma (Homo sapiens) (UniProt P37231); assay: qHTS assay to identify small molecule antagonists of the peroxisome proliferator-activated receptor gamma (PPARg) signaling pathway (AID 743191; calls by dose curve; also: series mostly up to about 63 µM; nearly all actives have a fitted effect of over 30% in size)
In short: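 GeneBLAzer PPARg UAS-bla HEK293H cells carrying a UAS-driven beta-lactamase reporter were plated at 3000 cells/well, preincubated 5 h at 37C, then given compound for 17 h at 37C; LiveBLAzer B/G FRET substrate was read after 1 h at room temperature.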

[5] = qHTS assay to identify small molecule antagonists of the peroxisome proliferator-activated receptor gamma (PPARg) signaling pathway - cell viability counter screen (AID 743194); also: nearly all actives have a fitted effect of over 55% in size
In short: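 PPARg-UAS-bla HEK293H cells were plated, rested 5 h at 37 C, then treated with compounds plus rosiglitazone (50 nM final) for 17 h at 37 C; viability was then read by CellTiter-Glo luminescence after 30 min at room temperature.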

[6] = qHTS assay for small molecule agonists of the antioxidant response element (ARE) signaling pathway (AID 743202; active = well fitted activation curve with a large enough effect in the signal ratio in the repeat runs, not every such curve was filed as active; the % refers to the signal ratio)
In short: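 Following a 16 h, 37 C exposure of reporter HepG2 cells (ARE-driven beta-lactamase, 2,000 cells/well) to compounds, FRET substrate was applied for 2 h at room temperature and fluorescence intensity recorded.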

[7] = qHTS assay for small molecule agonists of the antioxidant response element (ARE) signaling pathway - cell viability counter screen (AID 743203; calls by dose curve; also: nearly all actives have a fitted effect of over 55% in size)
In short: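 Measured in the same wells as the beta-lactamase ARE reporter, this read-out is CellTiter-Glo luminescence from HepG2 ARE-bla cells given compounds for 16 hrs.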

[8] = qHTS assay for small molecule activators of the heat shock response signaling pathway - cell viability counter screen (AID 743209); also: nearly all actives have a fitted effect of over 50% in size
In short: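 Same-well multiplex: after 2.5 h room-temperature incubation with LiveBLAzer B/G substrate and fluorescence reading, CellTiter-Glo reagent was added to HSE-bla HeLa cells that had received compound for 5 h at 37 C; luminescence read after 30 min.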

[9] = qHTS assay for small molecule activators of the heat shock response signaling pathway (AID 743210; active = well fitted activation curve with a large enough effect in the signal ratio in the repeat runs, with a control signal flat, not every such curve was filed as active; the % refers to the signal ratio; also: series mostly up to about 63 µM)
In short: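 Heat shock element–beta-lactamase HeLa reporter cells; qHTS with compounds for 5 h at 37 C; detection by FRET substrate fluorescence after 2.5 h at RT.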

[10] = qHTS assay to identify small molecule agonists of the peroxisome proliferator-activated receptor delta (PPARd) signaling pathway - cell viability counter screen (AID 743211); also: nearly all actives have a fitted effect of over 55% in size
In short: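 Luminescent ATP viability assay (CellTiter-Glo, 30 min RT) in UAS-bla HEK293H cells carrying the PPAR delta reporter construct, 3000 cells/well, after a 17 h compound treatment at 37 C.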

Measured: Potency

Sequence of Aryl hydrocarbon receptor (Homo sapiens) (P35869 whole entry, looked up): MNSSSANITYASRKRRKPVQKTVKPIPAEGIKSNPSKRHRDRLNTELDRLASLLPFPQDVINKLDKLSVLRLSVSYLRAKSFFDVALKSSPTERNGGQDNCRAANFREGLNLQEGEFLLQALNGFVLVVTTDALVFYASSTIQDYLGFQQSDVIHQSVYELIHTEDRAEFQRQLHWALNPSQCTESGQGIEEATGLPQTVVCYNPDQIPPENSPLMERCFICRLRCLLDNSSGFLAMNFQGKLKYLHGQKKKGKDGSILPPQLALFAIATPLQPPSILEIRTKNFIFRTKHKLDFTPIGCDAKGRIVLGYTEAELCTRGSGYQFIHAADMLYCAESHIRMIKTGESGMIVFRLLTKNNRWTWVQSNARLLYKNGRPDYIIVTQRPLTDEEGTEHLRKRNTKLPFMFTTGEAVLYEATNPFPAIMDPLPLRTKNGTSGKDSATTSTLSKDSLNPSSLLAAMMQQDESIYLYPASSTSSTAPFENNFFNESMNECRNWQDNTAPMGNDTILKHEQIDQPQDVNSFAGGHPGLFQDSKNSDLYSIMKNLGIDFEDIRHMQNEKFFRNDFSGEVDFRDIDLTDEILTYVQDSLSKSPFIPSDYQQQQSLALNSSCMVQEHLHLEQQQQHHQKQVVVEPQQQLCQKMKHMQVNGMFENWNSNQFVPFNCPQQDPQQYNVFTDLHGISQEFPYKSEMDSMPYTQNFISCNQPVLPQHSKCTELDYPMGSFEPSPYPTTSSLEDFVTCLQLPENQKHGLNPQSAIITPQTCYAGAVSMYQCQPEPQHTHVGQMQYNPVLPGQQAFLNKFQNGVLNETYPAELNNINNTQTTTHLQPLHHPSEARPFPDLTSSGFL
Sequence of Peroxisome proliferator-activated receptor gamma (Homo sapiens) (P37231 whole entry, looked up): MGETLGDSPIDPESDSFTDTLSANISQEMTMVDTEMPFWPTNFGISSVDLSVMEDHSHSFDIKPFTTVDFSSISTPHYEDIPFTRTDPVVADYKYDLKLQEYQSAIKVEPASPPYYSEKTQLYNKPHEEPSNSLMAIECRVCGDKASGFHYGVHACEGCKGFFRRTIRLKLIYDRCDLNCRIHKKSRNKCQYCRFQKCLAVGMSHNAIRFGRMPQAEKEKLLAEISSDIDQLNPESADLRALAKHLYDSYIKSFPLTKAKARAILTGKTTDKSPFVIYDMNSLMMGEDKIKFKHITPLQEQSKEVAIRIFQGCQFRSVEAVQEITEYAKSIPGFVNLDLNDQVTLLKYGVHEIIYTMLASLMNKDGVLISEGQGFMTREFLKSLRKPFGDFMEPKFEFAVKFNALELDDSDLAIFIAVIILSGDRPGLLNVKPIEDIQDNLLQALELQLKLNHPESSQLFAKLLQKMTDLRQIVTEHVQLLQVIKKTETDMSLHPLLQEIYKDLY

CC(=O)OCCC1CCCCC1
inactive: all assays above

O=C(NC(Cc1cc(=O)[nH]c2ccccc12)C(=O)O)c1ccc(Cl)cc1 (centres undefined)
inactive: all assays above

COc1ccc(C)cc1
not listed: [9]
inactive: all other assays above

O=C(/C=C/c1ccc([N+](=O)[O-])cc1)c1ccccc1
not listed: [8] | [10]
inactive: all other assays above

CCCCCCCCCCCCCCN(C)C
not listed: [10]
inactive: all other assays above

CC12CC3CC(C)(C1)CC(N)(C3)C2
inactive: all assays above

C1CCCCC1
inactive: all assays above

Cc1ccc(S(=O)(=O)NC(=O)NC2CCCCC2)cc1
not listed: [10]
inactive: all other assays above

Cc1cccc(C)c1NC(=O)c1cc(S(N)(=O)=O)c(Cl)cc1O
inactive: all assays above

CC(=O)OCCC(C)CC(C)(C)C (centres undefined)
not listed: [10]
inactive: all other assays above

CCOCCC(=O)OCC
inactive: all assays above

O=C(O)c1ccc(O)cc1O
not listed: [10]
inactive: all other assays above

COc1ccc(C(=O)NCc2ccc(OCCN(C)C)cc2)cc1OC
inactive: all assays above

O=C(c1ccccc1)C1CCC1
not listed: [9] | [10]
inactive: all other assays above

C=CC(=O)NC(C)C
inactive: all assays above

CC(C)(C(=O)c1cccnc1)c1cccnc1
not listed: [10]
inactive: all other assays above

O=C(O)CN1C(=O)c2cccc3cccc(c23)C1=O
inactive: all assays above

CCCCCCCC(=O)OCCCCCC
inactive: all assays above

CCN(CC)C(=O)N1CCN(C)CC1
not listed: [8]
inactive: all other assays above

CC(=O)c1ccc[nH]1
inactive: all assays above

COc1cc(NC(C)CCCN)c2ncccc2c1 (centres undefined)
inactive: all assays above

CC(C)c1ccc(C(=O)N=C(N)N)cc1S(C)(=O)=O
inactive: all assays above

CCc1ccc(C)cc1
inactive: all assays above

CCC(CO)(CO)[N+](=O)[O-]
inactive: all assays above
